Compound activity (PubChem)
FMDV RLuc – FMDV antiviral activity by Renilla signal | FMDV replicon cells, Renilla luciferase signal | Potency, µM (series often up to 57.5 µM), most hits filed as inhibitors | 0.32% of 120,000 active | AID 1745857; also: nearly all actives have a fitted effect of over 55% in size
FMDV antiviral – shows antiviral activity against foot and mouth disease virus; FMDV antiviral cell assay, firefly luciferase signal; Potency, µM (doses to about 57.5 µM), most hits filed as inhibitors; 0.23% of 120,000 active; AID 1745856; also: nearly all actives have a fitted effect of over 60% in size
Of the large screens only hits and unclear results are named; the others gave an inactive call. An excerpt weighted towards active compounds, which were near 0.45% of everything screened. Calls follow the shape of the full dose curve.

Cc1ccccc1OCC(=O)Nc1ccc2nc(SCCOc3ccccc3)sc2c1	none
CC(C)(C)c1ccc2c(c1)OCCOCCOCCOCCO2	none
Cc1cc(C(C#N)c2ccc(Cl)cc2)c(Cl)cc1NC(=O)CCc1ccccc1 (centres undefined)	none
COc1cc(Cl)c(C)cc1NC(=O)CCn1cnc2onc(-c3ccc(F)cc3)c2c1=O	none
O=C(c1n[nH]c(=O)c2ccccc12)N1CCN(CC(F)(F)F)CC1	none
Cc1ccc(S(=O)(=O)NC2CC2)cc1C(=O)Nc1ccc(N2CCCCC2)c2ccncc12	none
CC(OC(=O)c1cc(-c2ccco2)nc2ccccc12)C(=O)NC(=O)NC1CCCCC1 (centres undefined)	none
O=C(O)c1cccc(NC(=S)N/N=C/c2ccc([N+](=O)[O-])cc2)c1	FMDV antiviral 2µM
COC(=O)c1ccc(CO/N=C/c2ccc(OCc3ccc(Cl)cc3)c(OC)c2)cc1	none
Cc1ccc(N/N=C/C=C/c2ccccc2[N+](=O)[O-])c(C)c1	none
Cc1ccc(NC(=O)Cc2ccc(-n3c(C)nc4cccnc43)cc2)c(Cl)c1	FMDV RLuc 10µM, FMDV antiviral 14.1µM
COC(=O)c1ccc(COC(=O)c2cc3c(s2)CCC3)o1	none
CCc1ccccc1N/N=C(/c1ccccc1)c1ccc(Br)cc1	none
CS(=O)(=O)c1ccc2nc(NC(=O)CS(=O)(=O)c3ccc(Cl)cc3)sc2c1	none
CC[N+](C)(CC)CC(C[N+](C)(CC)CC)OCc1ccccc1	none
Cn1c(=O)c2c(-c3ccccc3)n3c(c2n(C)c1=O)C(c1cccc(O)c1)OCC3 (centres undefined)	none
CCCCN(CC)C(=O)C1CCCN(c2ncnc3onc(C)c23)C1 (centres undefined)	FMDV RLuc inconclusive
Cc1sc(NC(=O)c2ccco2)nc1-c1ccc2c(c1)N(C)C(=O)CO2	none
CC(C)(C)c1ccc2c(c1)OCCOCCOc1cc(C(C)(C)C)ccc1OCCOCCO2	FMDV RLuc 17.8µM, FMDV antiviral 28.2µM
CCc1ccccc1NC(=O)C1CC1	none
COC(=O)C1(NC(=O)COc2cc(Cl)ccc2Cl)CCCCCC1	FMDV RLuc 5.01µM, FMDV antiviral inconclusive
Cc1cccc(NC(=O)c2nc(S(C)(=O)=O)ncc2Cl)c1	FMDV RLuc 35µM, FMDV antiviral inconclusive
O=C(Nc1cccnc1)C1=C(c2ccccc2)S(=O)(=O)CCO1	FMDV RLuc 25.1µM, FMDV antiviral inconclusive
Cc1nc2nncn2c(NCc2ccc(F)cc2)c1C	FMDV RLuc 8.9µM, FMDV antiviral inconclusive
N#C/C(=C\c1ccc(OCc2ccc(C#N)cc2)cc1)c1nc2ccccc2[nH]1	FMDV RLuc 4µM
Cc1nc2ccccc2c(=O)n1-c1ccc(NC(=O)c2ccc([N+](=O)[O-])cc2)cc1	FMDV RLuc 2.8µM, FMDV antiviral inconclusive
Cn1c(=O)c2c(ncn2CCCOc2ccccc2)n(C)c1=O	none
CCCc1cc(=O)oc2c(C)c(OCC(=O)NCc3ccncc3)ccc12	none
COc1ccc(CCNc2oc(COc3ccc(Cl)cc3)nc2C#N)cc1OC	FMDV RLuc inconclusive, FMDV antiviral 28.2µM
OCCCCCCCCCCCCCCCO	none
Cc1c(Br)c2ccccc2n1CC(=O)NCC(=O)N(C)C	none
